PubChem BioAssay (Tox21)
Records with an inconclusive call do not appear. Entries that show only a call come without a potency. Active and inactive are the calls of the source. Unless noted, calls follow the shape of the dose curve; as a rule, active = well fitted curve in the direction sought with a large enough effect in the repeat runs; inconclusive = weak or mixed curves; inactive = no such curve, though single readings can be large; an effect the other way counts as inactive or inconclusive.

Experiments:
[1] = qHTS assay to identify small molecule antagonists of the glucocorticoid receptor (GR) signaling pathway - cell viability counter screen (AID 720693); details: GR-bla HeLa viability, CellTiter-Glo luminescence, 18 h, with 5 nM dexamethasone present; series mostly up to 58.5 µM; also: nearly all actives have a fitted effect of over 55% in size
[2] = qHTS assay for identifying genotoxic compounds that show differential cytotoxicity against isogenic chicken DT40 cell lines with known DNA damage response pathways - wild type cell line (AID 743012); details: DT40 wild type chicken cells viability, CellTiter-Glo, 40 h; series mostly up to 68.4 µM; also: nearly all actives have a fitted effect of over 60% in size; also: potency is read from the fitted curve at half-maximal effect
Method in brief: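 Wild-type DT40 cells (300/well) exposed to compounds for 40 hours at 37 C/5% CO2. Viability read by CellTiter-Glo luminescence after 30 min at room temperature.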

[3] = qHTS assay for identifying genotoxic compounds that show differential cytotoxicity against isogenic chicken DT40 cell lines with known DNA damage response pathways - Rev3 mutant cell line (AID 743014); details: chicken DT40 Rev3-/- viability, CellTiter-Glo, 40 h; series mostly up to 68.4 µM; also: nearly all actives have a fitted effect of over 55% in size; also: potency is read from the fitted curve at half-maximal effect
[4] = qHTS assay for identifying genotoxic compounds that show differential cytotoxicity against isogenic chicken DT40 cell lines with known DNA damage response pathways - Rad54/Ku70 mutant cell line (AID 743015); details: DT40 Rad54/Ku70 mutant viability, CellTiter-Glo, 40 h; series mostly up to 66.8 µM; also: nearly all actives have a fitted effect of over 60% in size; also: potency is read from the fitted curve at half-maximal effect
[5] = qHTS assay to identify small molecule antagonists of the androgen receptor (AR) signaling pathway - cell viability counter screen (AID 743033; also: nearly all actives have a fitted effect of over 45% in size); details: AR-bla HEK293 viability, CellTiter-Glo luminescence, 16 h; series mostly up to 58.5 µM
[6] = qHTS assay to identify small molecule antagonists of the androgen receptor (AR) signaling pathway using the MDA cell line - cell viability counter screen (AID 743041; also: nearly all actives have a fitted effect of over 45% in size; also: potency is read from the fitted curve at half-maximal effect); details: MDA-kb2 viability, CellTiter-Fluor, 16 h, cells co-treated with R1881 androgen agonist; series mostly up to 70.3 µM
Method in brief: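 MDA-kb2 AR-luc cells (MMTV-luciferase, AR/GR responsive) treated with compounds plus R1881 agonist for 16 h at 37C. CellTiter-Fluor added at 15.5 h; fluorescence read after 30 min in the same wells.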

[7] = qHTS assay to identify small molecule antagonists of the thyroid receptor (TR) signaling pathway - cell viability counter screen (AID 743064); details: GH3.TRE-Luc viability, CellTiter-Fluor, 24 h; series mostly up to 70.3 µM; also: nearly all actives have a fitted effect of over 50% in size; also: potency is read from the fitted curve at half-maximal effect
Method in brief: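 Rat GH3 pituitary tumor cells stably expressing two TR response elements driving luciferase were plated, rested 4 h, then dosed with library compounds and T3 (1 nM final). After 23.5 h at 37 °C, CellTiter-Fluor was added for 30 min and fluorescence recorded.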

[8] = qHTS assay to identify small molecule antagonists of the thyroid receptor (TR) signaling pathway (AID 743065); details: GH3.TRE-Luc, T3-stimulated luciferase inhibition, 23.5 h; series mostly up to 70.3 µM; also: nearly all actives have a fitted effect of over 55% in size; also: potency is read from the fitted curve at half-maximal effect
Method in brief: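 GH3.TRE-Luc rat pituitary cells (two TREs driving luciferase) were dosed with compound, then stimulated with 1 nM T3 (final) for 23.5 h at 37 C. ONE-Glo luminescence was the read-out, with CellTiter-Fluor fluorescence as the cytotoxicity counter-screen.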

[9] = system: thyroid hormone receptor (rat, GH3 cells); experiment: qHTS assay to identify small molecule agonists of the thyroid receptor (TR) signaling pathway (AID 743066; calls by dose curve); details: GH3.TRE-Luc cells, TR agonist luciferase, 24 h; series mostly up to 83.9 µM
[10] = qHTS assay to identify small molecule antagonists of the estrogen receptor alpha (ER-alpha) signaling pathway - cell viability counter screen (AID 743074; calls by dose curve;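 also: HEK293 cells carrying ER-alpha-UAS-bla reporter stimulated with 17beta-estradiol; nearly all actives have a fitted effect of over 45% in size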); details: ERalpha-bla HEK293 viability, CellTiter-Glo luminescence, 18 h; series mostly up to 69.4 µM
[11] = qHTS assay to identify small molecule antagonists of the estrogen receptor alpha (ER-alpha) signaling pathway using the BG1 cell line - cell viability counter screen (AID 743081); details: BG1Luc4E2 viability, CellTiter-Fluor, 22 h; series mostly up to 70.3 µM;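 also: compound given together with 17beta-estradiol as the ER stimulus; nearly all actives have a fitted effect of over 45% in size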; also: potency is read from the fitted curve at half-maximal effect
Aromatase (Homo sapiens) = Aromatase (Homo sapiens) (UniProt P11511); experiment: qHTS assay to identify aromatase inhibitors (AID 743083); details: MCF-7 aro ERE, testosterone-driven ERE luciferase, 24 h; series mostly up to 70.3 µM; also: nearly all actives have a fitted effect of over 55% in size
Chain of Aromatase (Homo sapiens) (P11511 whole entry, looked up): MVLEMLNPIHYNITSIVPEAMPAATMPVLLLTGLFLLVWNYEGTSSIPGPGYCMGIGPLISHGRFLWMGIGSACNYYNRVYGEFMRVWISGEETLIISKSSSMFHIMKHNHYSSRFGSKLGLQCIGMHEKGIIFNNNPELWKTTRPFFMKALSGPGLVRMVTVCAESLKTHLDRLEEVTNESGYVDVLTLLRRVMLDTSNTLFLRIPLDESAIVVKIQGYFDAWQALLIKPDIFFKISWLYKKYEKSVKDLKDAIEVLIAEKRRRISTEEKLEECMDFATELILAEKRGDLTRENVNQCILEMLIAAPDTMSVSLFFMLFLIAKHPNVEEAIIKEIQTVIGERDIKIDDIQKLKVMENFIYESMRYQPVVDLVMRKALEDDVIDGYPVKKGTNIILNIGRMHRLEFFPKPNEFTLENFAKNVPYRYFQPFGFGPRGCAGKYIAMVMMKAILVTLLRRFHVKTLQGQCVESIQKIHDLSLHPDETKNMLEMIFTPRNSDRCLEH

[12] = biological target: Estrogen receptor (Homo sapiens) (UniProt P03372); experiment: qHTS assay to identify small molecule agonists of the estrogen receptor alpha (ER-alpha) signaling pathway (AID 743075; calls by dose curve); details: HEK293 ER-alpha-UAS-bla, beta-lactamase FRET ratio, 18 h; series mostly up to 70.1 µM
Chain of Estrogen receptor (Homo sapiens) (P03372 whole entry, looked up): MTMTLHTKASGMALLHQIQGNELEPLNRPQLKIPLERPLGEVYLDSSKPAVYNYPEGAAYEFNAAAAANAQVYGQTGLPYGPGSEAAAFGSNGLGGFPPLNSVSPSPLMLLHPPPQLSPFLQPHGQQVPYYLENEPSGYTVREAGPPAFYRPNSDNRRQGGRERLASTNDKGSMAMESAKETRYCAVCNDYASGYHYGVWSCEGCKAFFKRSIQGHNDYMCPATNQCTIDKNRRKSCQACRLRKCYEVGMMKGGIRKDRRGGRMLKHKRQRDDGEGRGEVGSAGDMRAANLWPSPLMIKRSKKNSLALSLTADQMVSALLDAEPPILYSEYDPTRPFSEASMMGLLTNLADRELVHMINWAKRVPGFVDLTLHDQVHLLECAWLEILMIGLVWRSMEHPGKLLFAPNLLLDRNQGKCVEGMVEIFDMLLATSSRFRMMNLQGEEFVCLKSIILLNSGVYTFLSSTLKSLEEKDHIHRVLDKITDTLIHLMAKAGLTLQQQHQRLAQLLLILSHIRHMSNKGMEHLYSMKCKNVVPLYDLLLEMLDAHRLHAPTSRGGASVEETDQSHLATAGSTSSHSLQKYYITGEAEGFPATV

[13] = qHTS assay to identify small molecule antagonists of the estrogen receptor alpha (ER-alpha) signaling pathway using the BG1 cell line (AID 743080; calls by dose curve;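 also: BG1 cells stimulated with 17beta-estradiol alongside compound; nearly all actives have a fitted effect of over 25% in size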); details: BG1Luc4E2 ERE-luciferase antagonist mode, luminescence; series mostly up to 70.3 µM
Method in brief: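 Quantitative HTS on the Tox21 10K library: BG1 cells with endogenous ER-alpha and ERE-luciferase reporter, 17beta-estradiol stimulation, 21.5 h compound exposure, luminescence endpoint with parallel fluorescence cytotoxicity counter-read.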

[14] = biological target: Androgen receptor (Homo sapiens) (UniProt P10275); experiment: qHTS assay to identify small molecule antagonists of the androgen receptor (AR) signaling pathway (AID 743035; active = well fitted inhibition curve with a large enough effect in the signal ratio in the repeat runs, not every such curve was filed as active; the % refers to the signal ratio); details: HEK293 AR-UAS-bla, R1881-stimulated, beta-lactamase FRET, 16 h; series mostly up to 58.5 µM
Chain of Androgen receptor (Homo sapiens) (P10275 whole entry, looked up): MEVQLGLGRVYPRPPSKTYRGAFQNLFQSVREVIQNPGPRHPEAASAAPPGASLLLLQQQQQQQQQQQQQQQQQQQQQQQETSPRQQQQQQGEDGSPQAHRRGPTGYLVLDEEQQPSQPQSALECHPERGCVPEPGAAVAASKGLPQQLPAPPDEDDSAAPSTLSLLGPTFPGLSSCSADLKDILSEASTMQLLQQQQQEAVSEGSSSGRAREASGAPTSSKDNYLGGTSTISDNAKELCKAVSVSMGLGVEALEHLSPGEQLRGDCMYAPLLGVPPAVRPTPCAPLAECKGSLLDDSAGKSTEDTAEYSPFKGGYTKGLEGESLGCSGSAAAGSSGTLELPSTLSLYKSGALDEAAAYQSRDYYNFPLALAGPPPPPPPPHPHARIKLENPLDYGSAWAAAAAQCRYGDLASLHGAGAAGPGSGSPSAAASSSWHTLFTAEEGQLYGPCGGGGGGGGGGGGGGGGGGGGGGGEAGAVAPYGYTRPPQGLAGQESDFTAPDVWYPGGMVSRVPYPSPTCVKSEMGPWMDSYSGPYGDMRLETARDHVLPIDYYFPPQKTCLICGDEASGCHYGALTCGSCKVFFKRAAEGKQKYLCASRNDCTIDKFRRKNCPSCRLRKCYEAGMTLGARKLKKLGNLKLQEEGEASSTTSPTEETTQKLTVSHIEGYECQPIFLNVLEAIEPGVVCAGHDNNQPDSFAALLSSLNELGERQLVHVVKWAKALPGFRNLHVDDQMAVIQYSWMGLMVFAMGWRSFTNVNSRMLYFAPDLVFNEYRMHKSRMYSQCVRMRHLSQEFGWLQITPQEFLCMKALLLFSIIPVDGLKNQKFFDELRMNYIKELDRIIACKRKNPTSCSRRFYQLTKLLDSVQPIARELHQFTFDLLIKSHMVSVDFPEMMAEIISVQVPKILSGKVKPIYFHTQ
Method in brief: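 HEK293 cells stably carrying UAS-beta-lactamase reporter, 2,000/well, given compounds plus R1881 agonist and incubated 16 h at 37C. LiveBLAzer B/G FRET substrate then added for 2 h at room temperature before fluorescence reading.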

[15] = biological target: Androgen receptor (Homo sapiens) (UniProt P10275); experiment: qHTS assay to identify small molecule agonists of the androgen receptor (AR) signaling pathway (AID 743036; active = well fitted activation curve with a large enough effect in the signal ratio in the repeat runs, with a control signal flat, not every such curve was filed as active; the % refers to the signal ratio); details: HEK293 AR-UAS-bla GripTite, beta-lactamase FRET ratio, 16 h; series mostly up to 62.4 µM
Method in brief: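 Quantitative HTS of the Tox21 10K library in HEK293 cells bearing a stably integrated UAS-controlled beta-lactamase reporter. Compound exposure lasted 16 h at 37C. Reporter activity was detected by FRET substrate fluorescence after 2 h at room temperature.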

[16] = biological target: Androgen receptor (Homo sapiens) (UniProt P10275); experiment: qHTS assay to identify small molecule agonists of the androgen receptor (AR) signaling pathway using the MDA cell line (AID 743040; also: nearly all actives have a fitted effect of over 20% in size; also: potency is read from the fitted curve at half-maximal effect); details: MDA-kb2 AR-luc cells, MMTV luciferase, 16 h; series mostly up to 70.3 µM
Method in brief: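 MDA-kb2 breast carcinoma cells carrying MMTV-luciferase (responsive to AR and GR), plated 5 h then treated 16 h with compounds at 37C, 0% CO2. Read-out was ONE-Glo luminescence after 30 min at room temperature.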

[17] = biological target: Androgen receptor (Homo sapiens) (UniProt P10275); experiment: qHTS assay to identify small molecule antagonists of the androgen receptor (AR) signaling pathway using the MDA cell line (AID 743042; also: nearly all actives have a fitted effect of over 55% in size); details: MDA-kb2 AR-luc, MMTV luciferase, R1881 antagonist, 16 h; series mostly up to 70.3 µM
Method in brief: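 MDA-kb2 breast carcinoma cells carrying MMTV-luciferase (AR/GR responsive) were co-treated with compounds and the agonist R1881 for 16 h at 37C. Inhibition read as ONE-Glo luminescence; CellTiter-Fluor fluorescence measured in parallel for cytotoxicity.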

[18] = biological target: Estrogen receptor (Homo sapiens) (UniProt P03372); experiment: qHTS assay to identify small molecule antagonists of the estrogen receptor alpha (ER-alpha) signaling pathway (AID 743069; active = well fitted curve in the direction sought with a large enough effect in the signal ratio in the repeat runs, not every such curve was filed as active; the % refers to the signal ratio); details: HEK293 ER-alpha-UAS-bla, beta-lactamase ratio, antagonist mode; series mostly up to 69.4 µM
Method in brief: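 HEK293 ER-alpha-UAS-bla GripTite cells, held overnight in 2% charcoal-stripped FBS, 5,000 cells/well, preincubated 4 h, then compound plus 17beta-estradiol for 18 h at 37C. Beta-lactamase read by LiveBLAzer B/G FRET substrate, 2 h at room temperature.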

[19] = biological target: Estrogen receptor (Homo sapiens) (UniProt P03372); experiment: qHTS assay to identify small molecule agonists of the estrogen receptor alpha (ER-alpha) signaling pathway using the BG1 cell line (AID 743079); details: BG1Luc4E2 cells, ERE-luciferase agonist, 22 h; series mostly up to 70.3 µM; also: nearly all actives have a fitted effect of over 20% in size

Row | Structure (SMILES) | Potency [1] | Potency [2] | Potency [3] | Potency [4] | Potency [5] | Potency [6] | Potency [7] | Potency [8] | Potency [9] | Potency [10] | Potency [11] | Potency (Aromatase (Homo sapiens)) | Potency [12] | Potency [13] | Potency [14] | outcome [15] | Potency [16] | Potency [17] | Potency [18] | Potency [19]
1 | c1ccc(CN2CCNCC2)cc1 | inactive | inactive | inactive | inactive | inactive | inactive | inactive | inactive | inactive | inactive | inactive | – | – | – | – | – | – | – | – | –
2 | O=Cc1ccc2c(c1)OCO2 | inactive | inactive | inactive | inactive | inactive | inactive | inactive | inactive | inactive | inactive | inactive | inactive | – | – | – | – | – | – | – | –
3 | O=[N+]([O-])c1cc(C(F)(F)F)cc([N+](=O)[O-])c1Cl | inactive | inactive | inactive | inactive | inactive | 43.5 µM (active) | 61.4 µM (active) | inactive | inactive | inactive | – | inactive | inactive | inactive | – | – | – | – | – | –
4 | BrCC(Br)C1CCC(Br)C(Br)C1 (stereo not drawn) | inactive | inactive | inactive | inactive | inactive | inactive | 68.2 µM (active) | 48.3 µM (active) | inactive | inactive | inactive | inactive | – | – | inactive | inactive | 1.36 µM (active) | inactive | – | –
5 | COC(=O)C(Cl)C(=O)OC | inactive | inactive | inactive | inactive | inactive | inactive | inactive | inactive | inactive | inactive | inactive | inactive | inactive | – | – | – | – | – | inactive | inactive
6 | O=[N+]([O-])c1ccccc1CCl | inactive | inactive | inactive | inactive | inactive | inactive | inactive | inactive | inactive | inactive | inactive | inactive | inactive | – | – | – | – | – | inactive | inactive
7 | Clc1cc(Cl)c(Cl)c(Cl)c1 | inactive | inactive | inactive | inactive | inactive | inactive | inactive | inactive | inactive | inactive | inactive | inactive | inactive | inactive | – | – | – | – | inactive | –
8 | CC(C)(Cl)[N+](=O)[O-] | inactive | inactive | inactive | inactive | inactive | inactive | inactive | inactive | inactive | inactive | inactive | inactive | – | – | – | – | – | – | – | –
9 | NCC(CC(=O)O)c1ccc(Cl)cc1 (stereo not drawn) | inactive | inactive | inactive | inactive | inactive | inactive | inactive | inactive | inactive | inactive | inactive | inactive | – | – | – | – | – | – | – | –
10 | CNC(C)Cc1ccccc1OC (stereo not drawn) | inactive | inactive | inactive | inactive | inactive | inactive | inactive | inactive | inactive | inactive | inactive | inactive | inactive | inactive | – | – | – | – | inactive | inactive
11 | CCCN(CCCl)c1c([N+](=O)[O-])cc(C(F)(F)F)cc1[N+](=O)[O-] | inactive | inactive | inactive | inactive | inactive | inactive | inactive | inactive | inactive | inactive | inactive | inactive | inactive | inactive | – | – | – | – | inactive | inactive
12 | ClC=C(Cl)Cl | inactive | inactive | inactive | inactive | inactive | inactive | inactive | inactive | inactive | inactive | inactive | inactive | inactive | inactive | – | – | – | – | inactive | inactive
13 | S=C=NCc1ccccc1 | inactive | inactive | inactive | inactive | inactive | – | inactive | – | – | inactive | inactive | inactive | – | – | – | inactive | inactive | inactive | – | –
14 | C=CCN1CC[C@]23c4c5ccc(O)c4O[C@H]2C(=O)CC[C@@]3(O)[C@H]1C5 | inactive | inactive | inactive | inactive | inactive | inactive | inactive | inactive | inactive | inactive | inactive | inactive | – | – | – | – | – | – | – | –
15 | CC(=O)NC1CCSC1=O (stereo not drawn) | inactive | inactive | inactive | inactive | inactive | inactive | inactive | inactive | inactive | inactive | inactive | inactive | inactive | inactive | inactive | inactive | inactive | inactive | inactive | inactive
16 | CC1CC(CC2CCC(N)C(C)C2)CCC1N (stereo not drawn) | inactive | 7.82 µM (active) | 2.47 µM (active) | 9.85 µM (active) | inactive | 31.1 µM (active) | – | – | inactive | inactive | 31.1 µM (active) | inactive | inactive | – | – | inactive | inactive | inactive | inactive | inactive
17 | Cc1ccc2ccccc2c1 | inactive | inactive | inactive | inactive | inactive | inactive | inactive | – | inactive | inactive | inactive | inactive | inactive | inactive | inactive | inactive | inactive | inactive | inactive | inactive
